Compound activity deposited in PubChem by several laboratories.
CSC inhib: blocks cancer stem cells; cancer stem cell-like cells viability, luminescence; inhibition, % at 7.5 µM; 300,000 compounds, 1.1% hits; in the data active = inhibition above about 75%; tested in HMLE shEcad cells
Mdm2 MdmX PPI: human Mdm2/MdmX binding inhibition | SaOS-2 split-luciferase Mdm2/MdmX complementation, luminescence | inhibition, % at 8 µM | O15151+Q00987 | 330,000 compounds, 3% hits;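 active = inhibition of at least 50% at 8 µM in the primary screen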
Target sequence (O15151 whole entry, looked up): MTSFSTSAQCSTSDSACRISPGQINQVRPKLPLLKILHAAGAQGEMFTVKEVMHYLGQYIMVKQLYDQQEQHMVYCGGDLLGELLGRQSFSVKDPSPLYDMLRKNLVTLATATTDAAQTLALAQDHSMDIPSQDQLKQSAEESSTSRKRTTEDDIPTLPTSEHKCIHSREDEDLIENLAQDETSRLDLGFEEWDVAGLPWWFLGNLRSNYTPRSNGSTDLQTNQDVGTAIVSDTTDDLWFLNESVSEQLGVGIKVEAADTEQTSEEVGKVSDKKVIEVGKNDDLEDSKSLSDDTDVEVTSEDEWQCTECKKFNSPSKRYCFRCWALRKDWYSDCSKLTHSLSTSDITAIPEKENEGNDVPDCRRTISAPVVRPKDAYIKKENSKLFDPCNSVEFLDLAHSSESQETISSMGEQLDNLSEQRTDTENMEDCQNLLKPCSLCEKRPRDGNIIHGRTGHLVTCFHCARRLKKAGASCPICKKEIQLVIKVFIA
Target sequence (Q00987 whole entry, looked up): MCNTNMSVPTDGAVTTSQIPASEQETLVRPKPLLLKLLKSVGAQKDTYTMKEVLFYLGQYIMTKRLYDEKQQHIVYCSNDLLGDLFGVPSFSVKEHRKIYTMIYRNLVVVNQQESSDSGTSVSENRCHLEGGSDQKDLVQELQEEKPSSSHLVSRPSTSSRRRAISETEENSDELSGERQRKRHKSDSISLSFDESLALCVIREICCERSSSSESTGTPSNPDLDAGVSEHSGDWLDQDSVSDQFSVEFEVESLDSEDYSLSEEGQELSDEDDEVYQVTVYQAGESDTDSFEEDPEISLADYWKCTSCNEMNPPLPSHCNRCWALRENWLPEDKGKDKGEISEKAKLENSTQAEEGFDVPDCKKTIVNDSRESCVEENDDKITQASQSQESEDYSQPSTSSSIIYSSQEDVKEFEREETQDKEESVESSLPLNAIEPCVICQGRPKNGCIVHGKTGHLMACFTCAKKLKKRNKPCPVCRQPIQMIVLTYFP
MPTP block: inhibitors of mitochondrial permeability transition pore. isolated mouse mitochondria, Ca2+ swelling absorbance, 30 min. inhibition, % at 10 µM. 360,000 compounds, 1.4% hits. AID 602449;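 active = inhibition of 50% or more, scaled per plate between neutral and stimulator controls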;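 note: 0% = DMSO wells given calcium and 100% = 1 mM EGTA wells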
Gli-Sufu antag: blocks Gli-Sufu signaling in a luciferase reporter; Sufu-KO-LIGHT fibroblasts, Gli luciferase reporter luminescence; inhibition, % at 5 µM; 340,000 compounds, 0.74% hits; AID 588413;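 active = inhibition above about 55%, limit read from the data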;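 note: 0% = DMSO-treated cells and 100% = wells with medium but no cells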
NR3A LBD binder: modulates the human NR3A ligand-binding domain; Tm shift relative to glycine control, % at 25 µM; 340,000 compounds, 2.5% hits; NR3A LBD differential scanning fluorimetry, Tm shift; 0% = protein alone, 100% = glycine-bound protein;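 active = melting temperature shift of at least 10% of the positive control shift, at one fixed dose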
Beta apoptosis: beta cell apoptosis inhibition; 300,000 compounds, 0.8% hits; INS-1E cytokine-induced death, ATP luminescence, 48 h; percent of positive-control rescue, neutral wells zero; AID 435005; protection from apoptosis, % (no concentration beside the values);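 active = Every replicate reaches about 75%, or at least half do and their mean reaches it too, limit read from the data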;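 note: 0% = cytokine-treated negative control wells and 100% = positive control rescue; higher means more ATP so stronger rescue from cytokine killing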
Rh123 counter: membrane potential counter-screen of mitochondrial pore inhibitors. inhibition, % at 10 µM. 5,000 compounds, 78% hits. shares compounds with MPTP block. isolated mitochondria, Rhodamine 123 fluorescence; in the data active = inhibition above about 22%;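 note: 0% = DMSO vehicle and 100% = positive control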
MPTP abs DR: dose response confirmation of mitochondrial permeability transition pore inhibitors | shares compounds with MPTP block | isolated mitochondria swelling, absorbance | IC50, µM | 780 compounds, 58% hits | AID 651561; in the data active = IC50 below about 20 µM
MPTP cs DR: MPTP inhibitor counter-screen activity, dose response; AID 651564; shares compounds with MPTP block; IC50, µM; isolated mitochondria counterscreen, fluorescence read-out; 780 compounds, 49% hits; in the data active = IC50 below about 80 µM
Numbers without * were called inactive; i = inactive; nt = no result given. Hits are enriched below; roughly 6.6% of the tested compounds scored in any of these assays.

SMILES	CSC inhib	Mdm2 MdmX PPI	MPTP block	Gli-Sufu antag	NR3A LBD binder	Beta apoptosis	Rh123 counter	others
N=c1sccn1CC(=O)Nc1cccc(Oc2ccccc2)c1	-4.4	12.9	92.1*	6.7	1.0	2.9	-1.4	MPTP abs DR=4.94*;MPTP cs DR=>80
CN1/C(=C/C=C/c2n(C)c3cc([N+](=O)[O-])c([N+](=O)[O-])cc3[n+]2C)C(C)(C)c2ccccc21	nt	nt	80.8*	nt	nt	nt	-9.3	MPTP abs DR=i;MPTP cs DR=<2.5*
O=C(Nc1ccc(NC(=O)c2cccnc2)cc1)c1ccccc1	-8.9	-7.6	-1.7	-10.7	-2.3	0.3	nt
COCCCNC(=O)C[C@H]1C[C@H](C(=O)N2CCOCC2)[C@@]2(CCC3CCCC3)c3[nH]c4cc(CCC(=O)N(C)C)ccc4c3CCN2C1=O	nt	-5.8	-0.8	0.6	0.2	nt	nt
Cc1oc(-c2ccc(Cl)cc2)nc1CN1CCC(C(=O)N2CCN(Cc3ccccc3)CC2)CC1	1.7	48.4	56.6*	9.8	-0.3	11.0	9.2	MPTP abs DR=i;MPTP cs DR=30.3*
N#CC(C#N)=NNc1ccc([N+](=O)[O-])cc1	61.0	26.2	89.5*	10.2	1.2	14.4	78.2*
O=C(CSc1nnnn1-c1ccccc1)Nc1ncc(Cc2cc(Cl)ccc2Cl)s1	2.7	37.6	4.3	3.6	-2.8	-4.6	nt
O=C(Cn1c(O)c(/C=C2\C=Nc3ccccc32)sc1=O)N1CCOCC1	4.3	-0.4	0.0	-13.9	-1.9	-1.7	nt
Fc1cccc(Cc2c(-c3ccccc3)nc3c(Cl)cc(C(F)(F)F)cn23)c1	nt	nt	1.3	nt	nt	nt	nt
CC1(c2nnc(-c3ccc(F)cc3)o2)CC(c2ccncc2)=NO1 (stereo not drawn)	-7.9	17.5	nt	nt	nt	-2.2	nt
COC(=O)c1cc(OC)c(OC)cc1NC(=S)Nc1cccc(Cl)c1	nt	7.4	90.7*	-1.9	-0.3	-3.8	110.3*
CC[C@H](C)[C@@H](NC(=O)O[C@@H]1C(=O)c2cc(OC)ccc2O[C@H]1c1ccc(OC)c(Br)c1)C(=O)OC	18.3	24.8	0.5	7.2	5.4	-1.1	nt
O=C(NCCc1ccccc1)Nc1ccc(Cl)cc1	-7.5	-115.5	75.9*	-67.8	15.8*	-0.5	72.2*
O=S(=O)(c1ccccc1)N1CCC(n2cnc3ccccc32)CC1	-17.3	16.0	-0.4	5.4	-0.5	nt	nt
O=C(NNC(=S)NC(=O)c1sc2ccccc2c1Cl)c1ccc(Cl)cc1	66.4	30.7	108.2*	-5.2	-4.6	-3.0	19.6
C[n+]1cccc(/C=N/Nc2nc(Cl)c(C#N)c(Cl)c2Cl)c1	-5.6	27.5	65.4*	1.7	-0.1	-14.1	64.4*
CCOC(=O)c1c(-c2ccccc2)csc1NC(=O)CSc1nc(N)cc(N)n1	16.9	-8.8	80.0*	26.4	-0.2	-1.1	42.7*
N#Cc1ccc(C2=NC(C(F)(F)F)(C(F)(F)F)c3c(n(Cc4ccco4)c(=O)[nH]c3=O)N2)cc1	38.8	1.0	83.9*	2.9	11.8*	16.3	84.2*
Cc1ccc(NC(=O)c2cc(-c3cccc(O)c3)on2)cc1C	80.4*	-117.5	104.7*	-35.9	3.8	1.8	20.4*
COC(=O)C1=CN(c2ccc(C(C)(C)C)cc2)C(N)=C(C#N)C1c1cccc([N+](=O)[O-])c1 (stereo not drawn)	nt	nt	-1.2	nt	nt	nt	nt
S=C(NCCCc1ccccc1)Nc1ccccc1Cl	0.7	16.7	86.2*	-7.5	17.6*	0.8	99.8*
Cc1cc2nc3c(=O)n(CCc4ccccc4)c(=O)[nH]c3nc2cc1N	-1.5	10.5	0.7	-31.4	-6.3	-1.9	nt
Fc1ccc2[nH]c3c(N4CCN(c5ccccc5)CC4)ncnc3c2c1	3.5	44.0	97.6*	-10.6	6.4	89.2*	111.5*
Cc1cc(C)cc(NC(=S)/N=C(\N)Nc2nc(C)c3ccccc3n2)c1	0.8	28.8	56.3*	10.8	-14.3	0.7	-8.7	MPTP abs DR=>100;MPTP cs DR=>80
O=C1CC(c2ccccc2)CC(O)=C1C=NCc1ccccc1 (stereo not drawn)	-6.3	-1.8	-0.2	2.7	nt	5.0	nt
SMILES	CSC inhib	Mdm2 MdmX PPI	MPTP block	Gli-Sufu antag	NR3A LBD binder	Beta apoptosis	Rh123 counter	others
COC(=O)c1c(Cc2ccccc2Cl)c[nH]c1C	6.7	36.0	54.7*	0.7	-1.0	-9.4	24.2*
CCOc1ccc(NC(=S)Nc2ccc3nsnc3c2)cc1	3.3	-7.5	85.5*	-2.1	22.2*	10.5	77.1*
Cc1ccc(CC(=O)Nc2ncc([N+](=O)[O-])s2)cc1	8.0	-83.3	65.8*	-52.9	-20.5	20.2	89.9*
Cc1ccc2nc(C)c(CN3CCN(c4ccc([N+](=O)[O-])cc4Cl)CC3)n2c1	2.4	23.8	87.9*	nt	nt	104.2*	101.8*
CC(=O)c1ccc(Nc2ncnc3ccc(Br)cc23)cc1	nt	nt	-0.6	nt	nt	nt	nt
Fc1ccc(-[n+]2nc(Nc3ccccc3)sc2-c2cccc(Cl)c2Cl)cc1	-1.2	2.6	95.3*	12.8	9.9	-3.7	108.9*
COc1ccc(Cl)cc1NC(=O)c1ccco1	-3.7	4.3	79.8*	4.1	-0.3	-0.6	0.8	MPTP abs DR=i;MPTP cs DR=>80
O=C(Nc1nnc(-c2ccccc2)o1)c1nc2ccccc2s1	34.7	1.1	62.6*	-4.6	1.8	nt	3.0	MPTP abs DR=8.39*;MPTP cs DR=77.7*
COc1ccc(C)cc1NC(=O)C1CCN(C(=O)Cc2ccccc2)CC1	5.0	8.6	-0.3	-7.8	2.1	-2.6	nt
Cc1ccc(NC(=O)c2ccc([N+](=O)[O-])cc2Cl)nc1	-0.9	-75.9	0.1	-68.3	0.2	-3.2	nt
COc1ccc(F)cc1S(=O)(=O)n1nc(C)cc1C	-18.8	11.0	1.0	2.9	0.8	-3.0	nt
Cc1ccc(S(=O)(=O)Nc2c(C(=O)O)[nH]c3ccccc23)c(C)c1	-6.2	3.5	7.0	20.4	-3.1	0.0	nt
CN(Cc1ccccc1)C(=O)COC(=O)c1cc(=O)[nH]c2ccccc12	-7.5	8.9	-0.4	-0.4	-0.8	2.1	nt
CC(C)(C)c1ccc(C(=O)NC(=S)NNC(=O)c2cccs2)cc1	37.7	nt	92.5*	-6.8	-6.3	1.2	29.4*
COc1ccc(NC(=O)CCNS(=O)(=O)c2cc(Br)ccc2Br)cc1S(N)(=O)=O	nt	15.3	1.3	-12.5	-1.8	-10.0	nt
CC(=O)Nc1cccc(Nc2nc(-c3ccccc3)nc3ccccc23)c1	51.0	37.3	0.4	-0.1	4.9	1.0	nt
O=C(Nc1ccccc1)OCCOc1ccccc1	nt	-118.5	-1.5	-3.2	-11.1	2.5	nt
